Usually inhibition stands for the relative decrease from the control value, in per cent.

The structures appear in SMILES notation. A number with no mark means an inactive call. Activity calls are given as the source filed them.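 How the source made its calls, unless noted: active means growth inhibition above 50% at the single 2 µM test dose, taken to imply half-maximal potency below 2 µM; inactive means the rest.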

From PubChem BioAssay come the findings set out here.

The first assay is described as follows: antimalarial activity against Dd2 strain (AID 2302).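 Further: 0% = DMSO untreated growth and 100% = chloroquine plus artemisinin killed control.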 To be noted: P. falciparum Dd2 in RBCs, LDH growth readout, 72 h; at 2 µM; hits give high values.
With `O=C(/C=C/c1ccc(Cl)c(Cl)c1)N1CCC(CCCN2CCC(c3c[nH]c4ccccc34)CC2)CC1`, the growth inhibition is 45%.

With `CCCc1cc(OC)c(C[C@@H]2c3cc(O)c(Cl)cc3CCN2C)cc1OC`, the growth inhibition is 98% (active).

Regarding `O=C(NCCCCN1CCC(c2cccc3ccccc23)CC1)c1ccc(NC(=O)c2ccc(Cl)cc2)cc1`, the growth inhibition was 39%.

On to `Cc1c(C(=O)N(C)C)sc2c1c(=O)n(Cc1ccccc1)c(=O)n2CC(=O)Nc1ccccc1F`, for which the growth inhibition was 98% (active).

With `O=C(NCc1ccc(Cl)cc1)c1ccc(CN2CCCN(CC3CCCCC3)CC2)cc1`, the growth inhibition was 5%.

On to `O=C(Nc1cccc(-c2nc3ccccc3s2)c1)c1ccccc1[N+](=O)[O-]`, for which the growth inhibition was 9%.

Consider `CCCOC(=O)C1=C(C)NC2=C(C(=O)CC(c3ccc(OC)c(OC)c3)C2)C1c1cccc(O)c1` (stereo not given), for which the growth inhibition is 99% (active).

For the molecule `O=C(/C=C/c1ccc(Cl)c(Cl)c1)N1CCC(CN2CCC(c3c[nH]c4ccncc34)CC2)CC1`, the growth inhibition was 72% (active).

With `Cc1ccc(O)cc1Nc1ccnc2ccc(-c3cccc(CNCCN(C)C)c3)cc12`, the growth inhibition is 46%.

For `CCOc1cc(C2C(C(=O)OC(C)C)=C(C)NC3=C2C(=O)CC(c2ccc(Cl)cc2)C3)ccc1OC(C)=O` (stereo not given), the growth inhibition was 20%.

On to `CN1CCC(C(=O)N(Cc2ccc(-c3ccc(CNCCc4ccc(S(C)(=O)=O)cc4)cn3)cc2)C2CCN(Cc3ccccc3)CC2)CC1`, for which the growth inhibition is 95% (active).

Take `COc1cc2nc(N3CCC(CNC(=O)c4ccc(-c5ccc(C(=O)N(C)C)cc5OCCN(C)C)cc4)CC3)nc(N)c2cc1OC`: the growth inhibition was -1%.

Take `COc1ccc(CNc2ccnc3cc(OC)ccc23)cc1`: the growth inhibition is 74% (active).

For `Cc1cc(O)c(CN2CCN(Cc3cccs3)CC2)cc1C(C)C`, the growth inhibition is 97% (active).

In the case of `CN(C)CCCNCc1cn(S(=O)(=O)c2ccccc2Cl)c2ccccc12`, the growth inhibition is 71% (active).

Regarding `Cc1cc(N)c2cc(NC(=O)c3ccc4ccccc4c3)ccc2n1`, the growth inhibition was 99% (active).

In the case of `COc1cccc(NC(=O)NC2CCN(c3ccnc(Nc4ccc(F)cc4)n3)C2)c1` (stereo not given), the growth inhibition is 71% (active).

On to `COc1ccc(CNc2ncnc3c2[nH]c2ccc(F)cc23)cc1`, for which the growth inhibition is 71% (active).

As to `FC(F)(F)c1cnc(Sc2nnc(-c3ccncc3)o2)c(Cl)c1`, the growth inhibition was 96% (active).

Regarding `COc1cccc(-c2csc(C(=O)NCC3CCN(Cc4ccc(C(C)(C)C)cc4)C3)c2)c1` (stereo not given), the growth inhibition is 10%.

Consider `COc1cc(OC)nc(C(Sc2ccc(NC(=O)c3cccs3)cc2)c2ccccc2)n1` (stereo not given), for which the growth inhibition is 96% (active).

With `COCCn1ccc2c3c(N)nc(N)nc3ccc21`, the growth inhibition is 29%.

As to `CCCNC(=O)C1Cc2cc(OC)c(OC)cc2C2(N1)C(=O)N(Cc1cccc(OC)c1)c1ccccc12` (stereo not given), the growth inhibition was 63% (active).

As to `O=C(c1ccc(F)c(F)c1)N1CCOC(CCN2CCC(c3ccccc3)CC2)(c2ccc(Cl)c(Cl)c2)C1` (stereo not given), the growth inhibition is 75% (active).

Take `COc1ccc(-c2nc(NC(=O)CS(=O)(=O)c3ccc(C)cc3)sc2C)cc1`: the growth inhibition was 94% (active).

With `COc1ccc(-c2ccccc2OCCCNc2nc(NCCc3ccc(O)cc3)nc(N3CCNCC3)n2)cc1`, the growth inhibition was 3%.

For the molecule `CC(O)C1CCCCN1C(=O)c1ccc(-c2cccc(-c3nc4ccc(F)cc4[nH]3)c2)cc1` (stereo not given), the growth inhibition is 97% (active).

On to `CCN(CC)CCCC(C)Nc1c(-c2ccc(Br)cc2)cnc2ccccc12` (stereo not given), for which the growth inhibition was 95% (active).

As for `NCc1cccc(-c2cccc(CNC3CCN(Cc4ccccc4)CC3)c2)c1`, the growth inhibition was 45%.

Regarding `NS(=O)(=O)c1ccc(CNc2ccc3ncc(-c4ccc(Cl)cc4)n3n2)cc1`, the growth inhibition was 99% (active).

Consider `CCN(CC)CCCN(CCCN(CC)CC)c1cc(C)nc(Nc2ccc(Cl)cc2)n1`, for which the growth inhibition is 7%.

On to `COc1cc2nc(N3CCC(CNCc4ccc(-c5ccc(C(F)(F)F)cc5)cc4)CC3)nc(N)c2cc1OC`, for which the growth inhibition is 100% (active).

For `CCCCCn1c(Sc2ccc(C#N)c([N+](=O)[O-])c2)nnc1-c1cc(OC)cc(OC)c1`, the growth inhibition is 24%.

With `Cc1cccc2[nH]c(-c3cccc(-c4ccc(NC(=O)C(C)(C)c5ccccn5)cc4)c3)nc12`, the growth inhibition is 4%.

`O=C(Cc1ccsc1)NCC(c1ccccc1Cl)c1c[nH]c2ccccc12` (stereo not given): the growth inhibition was 71% (active).

Regarding `O=C(c1cc(C(=O)Nc2ccccc2)c(=O)n(-c2ccccc2)c1)c1cc(Cl)ccc1O`, the growth inhibition was 95% (active).

With `Cc1ccc2nc(-c3ccccc3)cc(NN=Cc3cccnc3)c2c1`, the growth inhibition was 39%.

As to `Cc1[nH]c(C)c(-c2ccc(OCc3cccc(C(F)(F)F)c3)nc2)c(=O)c1Br`, the growth inhibition is 97% (active).

For `COc1cc2nc(C)nc(Nc3ccc4c(ccn4Cc4ccccc4)c3)c2cc1OC`, the growth inhibition is 99% (active).

Take `O=C(c1ccc(F)cc1)N1CCOC(CCN2CCC(c3ccccc3)CC2)(c2ccc(Cl)c(Cl)c2)C1` (stereo not given): the growth inhibition was 84% (active).

Another assay is described as follows: human hepatoma cell viability loss – ATP luminescence, cytotoxicity control for P. falciparum antimalarial project, primary screen (AID 2303;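 active means inhibition above 50%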;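 further: 0% = DMSO wells and 100% = digitonin-killed cells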). To be noted: HepG2 viability, 24-48 h, at 10 µM, hits give high values.
Regarding `O=C(/C=C/c1ccc(Cl)c(Cl)c1)N1CCC(CCCN2CCC(c3c[nH]c4ccccc34)CC2)CC1`, the inhibition was 44%.

Consider `CCCc1cc(OC)c(C[C@@H]2c3cc(O)c(Cl)cc3CCN2C)cc1OC`, for which the inhibition is 3%.

As for `O=C(NCCCCN1CCC(c2cccc3ccccc23)CC1)c1ccc(NC(=O)c2ccc(Cl)cc2)cc1`, the inhibition was 20%.

`Cc1c(C(=O)N(C)C)sc2c1c(=O)n(Cc1ccccc1)c(=O)n2CC(=O)Nc1ccccc1F`: the inhibition is 13%.

Consider `O=C(NCc1ccc(Cl)cc1)c1ccc(CN2CCCN(CC3CCCCC3)CC2)cc1`, for which the inhibition was 18%.

With `O=C(Nc1cccc(-c2nc3ccccc3s2)c1)c1ccccc1[N+](=O)[O-]`, the inhibition was 0%.

With `CCCOC(=O)C1=C(C)NC2=C(C(=O)CC(c3ccc(OC)c(OC)c3)C2)C1c1cccc(O)c1` (stereo not given), the inhibition is -10%.

Take `O=C(/C=C/c1ccc(Cl)c(Cl)c1)N1CCC(CN2CCC(c3c[nH]c4ccncc34)CC2)CC1`: the inhibition is 44%.

Regarding `Cc1ccc(O)cc1Nc1ccnc2ccc(-c3cccc(CNCCN(C)C)c3)cc12`, the inhibition was -7%.

On to `CCOc1cc(C2C(C(=O)OC(C)C)=C(C)NC3=C2C(=O)CC(c2ccc(Cl)cc2)C3)ccc1OC(C)=O` (stereo not given), for which the inhibition was 16%.

For `CN1CCC(C(=O)N(Cc2ccc(-c3ccc(CNCCc4ccc(S(C)(=O)=O)cc4)cn3)cc2)C2CCN(Cc3ccccc3)CC2)CC1`, the inhibition is 11%.

`COc1cc2nc(N3CCC(CNC(=O)c4ccc(-c5ccc(C(=O)N(C)C)cc5OCCN(C)C)cc4)CC3)nc(N)c2cc1OC`: the inhibition was -1%.

`COc1ccc(CNc2ccnc3cc(OC)ccc23)cc1`: the inhibition was 7%.

For the molecule `Cc1cc(O)c(CN2CCN(Cc3cccs3)CC2)cc1C(C)C`, the inhibition is 7%.

In the case of `CN(C)CCCNCc1cn(S(=O)(=O)c2ccccc2Cl)c2ccccc12`, the inhibition was 20%.

`Cc1cc(N)c2cc(NC(=O)c3ccc4ccccc4c3)ccc2n1`: the inhibition was 33%.

As for `COc1cccc(NC(=O)NC2CCN(c3ccnc(Nc4ccc(F)cc4)n3)C2)c1` (stereo not given), the inhibition was 9%.

On to `COc1ccc(CNc2ncnc3c2[nH]c2ccc(F)cc23)cc1`, for which the inhibition is 38%.

On to `FC(F)(F)c1cnc(Sc2nnc(-c3ccncc3)o2)c(Cl)c1`, for which the inhibition is 10%.

For the molecule `COc1cccc(-c2csc(C(=O)NCC3CCN(Cc4ccc(C(C)(C)C)cc4)C3)c2)c1` (stereo not given), the inhibition was 30%.

As to `COc1cc(OC)nc(C(Sc2ccc(NC(=O)c3cccs3)cc2)c2ccccc2)n1` (stereo not given), the inhibition is 7%.

As for `COCCn1ccc2c3c(N)nc(N)nc3ccc21`, the inhibition was 43%.

As for `CCCNC(=O)C1Cc2cc(OC)c(OC)cc2C2(N1)C(=O)N(Cc1cccc(OC)c1)c1ccccc12` (stereo not given), the inhibition is 11%.

`O=C(c1ccc(F)c(F)c1)N1CCOC(CCN2CCC(c3ccccc3)CC2)(c2ccc(Cl)c(Cl)c2)C1` (stereo not given): the inhibition is 51% (active).

`COc1ccc(-c2nc(NC(=O)CS(=O)(=O)c3ccc(C)cc3)sc2C)cc1`: the inhibition was 56% (active).

Regarding `COc1ccc(-c2ccccc2OCCCNc2nc(NCCc3ccc(O)cc3)nc(N3CCNCC3)n2)cc1`, the inhibition was 36%.

Regarding `CC(O)C1CCCCN1C(=O)c1ccc(-c2cccc(-c3nc4ccc(F)cc4[nH]3)c2)cc1` (stereo not given), the inhibition is 30%.

In the case of `CCN(CC)CCCC(C)Nc1c(-c2ccc(Br)cc2)cnc2ccccc12` (stereo not given), the inhibition is 7%.

Turning to `NCc1cccc(-c2cccc(CNC3CCN(Cc4ccccc4)CC3)c2)c1`, the inhibition is 9%.

As for `NS(=O)(=O)c1ccc(CNc2ccc3ncc(-c4ccc(Cl)cc4)n3n2)cc1`, the inhibition is 26%.

Consider `CCN(CC)CCCN(CCCN(CC)CC)c1cc(C)nc(Nc2ccc(Cl)cc2)n1`, for which the inhibition was 11%.

For the molecule `COc1cc2nc(N3CCC(CNCc4ccc(-c5ccc(C(F)(F)F)cc5)cc4)CC3)nc(N)c2cc1OC`, the inhibition is 99% (active).

As to `CCCCCn1c(Sc2ccc(C#N)c([N+](=O)[O-])c2)nnc1-c1cc(OC)cc(OC)c1`, the inhibition was 17%.

Take `Cc1cccc2[nH]c(-c3cccc(-c4ccc(NC(=O)C(C)(C)c5ccccn5)cc4)c3)nc12`: the inhibition is -3%.

Turning to `O=C(Cc1ccsc1)NCC(c1ccccc1Cl)c1c[nH]c2ccccc12` (stereo not given), the inhibition was 0%.

As to `O=C(c1cc(C(=O)Nc2ccccc2)c(=O)n(-c2ccccc2)c1)c1cc(Cl)ccc1O`, the inhibition was 9%.

On to `Cc1ccc2nc(-c3ccccc3)cc(NN=Cc3cccnc3)c2c1`, for which the inhibition was 12%.

For the molecule `Cc1[nH]c(C)c(-c2ccc(OCc3cccc(C(F)(F)F)c3)nc2)c(=O)c1Br`, the inhibition was 37%.

With `COc1cc2nc(C)nc(Nc3ccc4c(ccn4Cc4ccccc4)c3)c2cc1OC`, the inhibition was 2%.

`O=C(c1ccc(F)cc1)N1CCOC(CCN2CCC(c3ccccc3)CC2)(c2ccc(Cl)c(Cl)c2)C1` (stereo not given): the inhibition is 29%.
